Assay results taken from the supplement of paper PMC12340641.
Where a name gives a salt, the structure may show the parent alone.

Key:
[1] = molecular target: IKZF1 (dCK*-IKZF1 fusion in HEK293FT) (UniProt Q13422); assay: inhibition of IKZF1 HTRF signal (DMSO = 0%, pomalidomide 10 uM = 100%); higher = lower IKZF1 protein level; details: compound concentration: 5 uM, overnight (~20 h)
How it was run: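 After overnight treatment at 37 °C with 5 μM compound in single wells, HEK293FT cells (2000/well, 384-well) stably expressing an IKZF1 fusion were lysed for 30 min at room temperature. A commercial HTRF total-IKZF1 antibody kit was incubated with the lysate overnight, and the time-resolved FRET ratio at 665/620 nm was corrected for background. Data are given as percent inhibition of IKZF1 signal relative, on each plate, to vehicle and a reference degrader, set at 0% and 100% respectively.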

[2] = tested on: HEK293FT dCK*-only; assay: relative growth in counter assay (no AraC = 100%, AraC + DMSO = 0%); higher = more growth rescue independent of IKZF1; details: compound concentration: 5 uM; AraC concentration: 0.3 uM; overnight pretreatment + 4 days AraC
How it was run: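 Counter assay in HEK293FT cells expressing dCK* alone (300/well, 384-well). Cells received 5 μM compound 2 h after seeding, then after overnight at 37 °C a nucleoside suicide substrate at 0.3 μM plus medium for 4 days. On day 5, Hoechst 33342-stained nuclei were counted by imaging. Relative growth was normalised per plate to wells without suicide substrate (100%) and substrate plus vehicle (0%).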

[3] = tested on: HEK293FT dCK*-IKZF1; assay: relative growth recovery (pomalidomide 10 uM = 100%, DMSO = 0%); higher = more growth rescue (IKZF1 fusion degradation); details: compound concentration: 5 uM; AraC concentration: 0.3 uM; overnight pretreatment + 4 days AraC
How it was run: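 Means of duplicates from different days are given for growth recovery, normalised per plate against a reference degrader and vehicle. The reference degrader set the 100% level and vehicle the 0% level. HEK293FT cells stably expressing a deoxycytidine kinase–IKZF1 fusion (300/well, 384-well) received 5 μM compound 2 h after seeding and, after overnight at 37 °C, 0.3 μM of a nucleoside suicide substrate plus medium for 4 days. Nuclei stained with Hoechst 33342 were then counted by whole-well imaging on day 5.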

IKZF1 (dCK*-IKZF1 fusion in HEK293FT), sequence (Q13422 whole entry, looked up, the tested form may be a part): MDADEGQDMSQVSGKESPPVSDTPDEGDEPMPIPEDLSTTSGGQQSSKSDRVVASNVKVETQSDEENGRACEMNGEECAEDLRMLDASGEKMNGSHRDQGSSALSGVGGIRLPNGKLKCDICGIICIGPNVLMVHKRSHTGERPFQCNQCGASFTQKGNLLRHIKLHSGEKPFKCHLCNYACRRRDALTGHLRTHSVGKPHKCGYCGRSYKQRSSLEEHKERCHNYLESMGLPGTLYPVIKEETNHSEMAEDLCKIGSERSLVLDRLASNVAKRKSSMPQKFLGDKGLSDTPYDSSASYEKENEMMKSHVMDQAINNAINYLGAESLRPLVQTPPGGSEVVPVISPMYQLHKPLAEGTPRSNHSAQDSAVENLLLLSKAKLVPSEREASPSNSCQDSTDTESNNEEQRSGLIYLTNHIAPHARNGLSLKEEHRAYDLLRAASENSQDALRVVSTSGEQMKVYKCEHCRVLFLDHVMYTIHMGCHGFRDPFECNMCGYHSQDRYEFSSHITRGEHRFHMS

Structure (SMILES)	inhibition of IKZF1 HTRF signal [1] [%]	relative growth in counter assay [2] [%]	relative growth recovery [3] [%]
Nc1cccc2c1C(=O)N(C1CCC(=O)NC1=O)C2=O (centres undefined) [Pomalidomide]	92.7	2.03	81.4
CC(C)[C@H]1c2ccc(F)cc2CC[C@@]1(CCN(C)CCCc1nc2ccccc2[nH]1)OC(=O)C1CC1	-25.9	-31.9	-9.29
CNC[C@H](O)c1ccc(O)c(O)c1	-26.9	-15.6	-7
C=C1/C(=C\C=C2/CCC[C@]3(C)[C@@H]([C@H](C)CCCC(C)(C)O)CC[C@@H]23)C[C@@H](O)C[C@@H]1O [Calcitriol]	-12.4	-0.18	-0.98
C=CC[C@@H]1/C=C(\C)C[C@H](C)C[C@H](OC)[C@H]2O[C@@](O)(C(=O)C(=O)N3CCCC[C@H]3C(=O)O[C@H](/C(C)=C/[C@@H]3CC[C@@H](O)[C@H](OC)C3)[C@H](C)[C@@H](O)CC1=O)[C@H](C)C[C@@H]2OC [Tacrolimus]	-32.9	18.6	12.2
CCCCCCCCCCCCC[N+](C)(C)Cc1ccccc1	7.81	-14.8	-5.53
CN(C)c1ccc2nc3ccc(N(C)C)cc3[s+]c2c1	56.3	-29.4	-11.5
O=[N+]([O-])c1ccc(O)c2ncccc12	-23.9	-14.6	-2.33
Cc1ncsc1-c1ccc(CNC(=O)[C@@H]2C[C@@H](O)CN2C(=O)[C@@H](NC(=O)COCCOCCOc2ccc(-c3ccc4ncnc(Nc5ccc(OCc6cccc(F)c6)c(Cl)c5)c4c3)cc2)C(C)(C)C)cc1	6.76	49.6	19.7
O=C(Nc1ccc(F)cc1)N1CCc2ccccc2C1c1ccc(C(F)(F)F)cc1 (centres undefined)	-25.5	4.9	-0.27
CN(C)CCN1C(=O)c2cccc3cc(N)cc(c23)C1=O [Amonafide]	27.6	-32.4	-11.7
CCCOc1ccc2nc(NC(=O)OC)[nH]c2c1	-18.4	-15.2	-2.92
Cc1cccc(Nc2nc(-c3ccncc3)cs2)c1	-51.1	-8.26	-0.535
CCc1nc(N)nc(N)c1-c1ccc(Cl)cc1 [Pyrimethamine]	-52.5	3.76	-1.87
CO[C@H]1/C=C/O[C@@]2(C)Oc3c(C)c(O)c4c(O)c(c(C=NN5CCN(C)CC5)c(O)c4c3C2=O)NC(=O)C(C)=CC=CC(C)[C@@H](O)[C@@H](C)[C@H](O)[C@H](C)[C@@H](OC(C)=O)[C@H]1C (some centres undefined) [Rifampin (Rifampicin)]	-102	-0.8	-2.73
C=C1C(=O)O[C@@H]2C=C(C)CCC=C(C)CC[C@@H]12 [costunolide]	-26.8	-18.2	-0.955
C[n+]1c2cc(N)ccc2cc2ccc(N)cc21	69.3	-34.9	-15
COc1ccc(CN2C(=O)C(=O)c3cc(OC(F)(F)F)ccc32)cc1	-14.2	-33.6	-11.5
CSc1ccc2c(c1)N(CCC1CCCCN1C)c1ccccc1S2 (centres undefined)	-29	7.95	-4.45
C[C@@H]1CC2C3CCC4=CC(=O)C=C[C@]4(C)[C@@]3(F)[C@@H](O)C[C@]2(C)[C@H]1C(=O)CO (some centres undefined)	19.4	-5.74	-0.19
CCCCC/N=c1/ccn(Cc2ccccc2)c2ccccc12	-21.7	-2.74	-2.79

Structure (SMILES)	inhibition of IKZF1 HTRF signal [1] [%]	relative growth in counter assay [2] [%]	relative growth recovery [3] [%]
Cc1cc(/C=C/c2ccc3cc(N(C)C)ccc3[n+]2C)c(C)n1-c1ccccc1.Cc1cc(/C=C/c2ccc3cc(N(C)C)ccc3[n+]2C)c(C)n1-c1ccccc1 [pyrvinium]	76.3	-34.4	-13.1
C=C1C(=O)O[C@H]2[C@H]1CC/C(C)=C\CC[C@@]1(C)O[C@@H]21 [Parthenolide ((-)-Parthenolide)]	-18.3	-33.7	-11.6
COC(=O)C1=C(C)NC(C)=C(C(=O)OCC(C)C)C1c1ccccc1[N+](=O)[O-] (centres undefined) [Nisoldipine]	-28.1	-8.81	-3.19
CCCCCCCCCCC(CO)CCCCCCCC (centres undefined) [2-Octyldodecan-1-ol]	-45	-4.55	-2.31
Cc1ccc(S(=O)(=O)NC(=O)NN2CCCCCC2)cc1	-31.1	0.45	-2.75
Cc1cc(C(C)(C)CC(C)(C)C)ccc1OCCOCC[N+](C)(C)Cc1ccccc1	-17.4	-4.05	5.47
CC[n+]1c(-c2ccccc2)c2cc(N)ccc2c2ccc(N)cc21	39.8	-32.8	-12.2
O=C(/C=C/c1ccc(O)cc1)c1ccc(O)cc1O [Isoliquiritigenin]	-0.21	-7.18	-1.02
COc1cc(OC)c(/C=C2/C(=O)Nc3ccccc32)c(OC)c1	-15.9	-33.5	-11.3
CC[N+](C)(CC)CCC[n+]1c(-c2ccccc2)c2cc(N)ccc2c2ccc(N)cc21 [propidium-iodide]	58.8	-10.7	-3.16
FC(F)(F)c1cc(NC(=S)Nc2ccc(Br)cc2-c2nnn[nH]2)cc(C(F)(F)F)c1	-39	-37.2	-1.23
CO[C@H]1CC[C@H](N2C(=O)CNc3ncc(-c4ccc(C(C)(C)O)nc4)nc32)CC1	-19.1	-9.67	-7.24
CO[C@H]1/C=C/O[C@@]2(C)Oc3c(C)c(O)c4c(O)c(c(/C=N/N5CCN(C)CC5)c(O)c4c3C2=O)NC(=O)/C(C)=C\C=C\[C@H](C)[C@H](O)[C@@H](C)[C@@H](O)[C@@H](C)[C@H](OC(C)=O)[C@@H]1C	33.6	12.9	-2.5
COc1cc([C@@H]2c3cc4c(cc3[C@@H](O[C@@H]3O[C@@H]5CO[C@@H](C)O[C@H]5[C@H](O)[C@H]3O)[C@H]3COC(=O)[C@H]23)OCO4)cc(OC)c1O [Etoposide]	-29.2	-34.7	-12.5
OC(c1cc(C(F)(F)F)nc2c(C(F)(F)F)cccc12)C1CCCCN1 (centres undefined)	-31.6	-10.6	-7.16
CCCC(=O)C1CCN(c2ncnc3c2CN(C(=O)c2ccc(-c4ccccc4)cc2)CC3)CC1	-10.8	18	4.94
COC(=O)Nc1nc2cc(C(=O)c3ccc(F)cc3)ccc2[nH]1	-13.6	-8	-4.8
Clc1ccc(CSC(Cn2ccnc2)c2ccc(Cl)cc2Cl)cc1 (centres undefined) [Sulconazole Nitrate]	-32.3	-8.02	-2.21
O=C1C=Cc2cc(Br)ccc2C1=O [bonaphthone]	23	1.29	-2.85
O=C(CCCCCCC(=O)NO)NO	-47.9	-7.76	-0.655
O=C(O)c1ccccc1Nc1ccc(CCc2ccc(Cl)c(Cl)c2)cc1	-23.6	8.33	0.125

Structure (SMILES)	inhibition of IKZF1 HTRF signal [1] [%]	relative growth in counter assay [2] [%]	relative growth recovery [3] [%]
COc1ccc(-c2ccc3c(N4CCOC[C@@H]4C)nc(N4CCOC[C@@H]4C)nc3n2)cc1CO	50	-33.9	-13.8
O=C1CC[C@H](N2Cc3cc(N4CCN(CC5CCN(c6ccc([C@@H]7c8ccc(O)cc8CC[C@@H]7c7ccccc7)cc6)CC5)CC4)ccc3C2=O)C(=O)N1	-15.2	2.17	9.37
COc1ccc(C2CC(c3c(O)cc(C)oc3=O)=NCCS2)c(OC)c1 (centres undefined)	-11	-32.5	-10.9
O=C(/C=C/c1ccc(O)c(O)c1)c1ccc(O)cc1O [Butein]	8.77	-27.3	-8.42
Oc1ccc(/C=C/c2cc(O)cc(O)c2)cc1 [Resveratrol]	-25.5	5.43	2.06
COc1cc(NC(=O)c2ccc(-c3ccc(Cl)cc3)o2)cc(OC)c1	-48.3	14.9	7.22
NC(=O)N1c2ccccc2CC(=O)c2ccccc21	17.9	5.74	-1.02
CC[C@]1(O)C[C@H]2CN(CCc3c([nH]c4ccccc34)[C@@](C(=O)OC)(c3cc4c(cc3OC)N(C)[C@H]3[C@@](O)(C(N)=O)[C@H](O)[C@]5(CC)C=CCN6CC[C@]43[C@@H]65)C2)C1 [Vindesine Sulfate]	-14	-34.3	-11.6
O=c1c(O)c(-c2ccc(O)c(O)c2)oc2cc(O)ccc12 [Fisetin (Fustel)]	11.3	-3.66	-3.06
COC(=O)Nc1nc2ccc(Sc3ccccc3)cc2[nH]1	-26.6	-32.4	-9.72
O=c1c(O)c(-c2cc(O)c(O)c(O)c2)oc2cc(O)cc(O)c12 [Myricetin (Cannabiscetin)]	18.8	-1.64	-0.905
C=CCc1ccc(O)c(-c2cc(CC=C)ccc2O)c1 [Magnolol]	-27.1	-9.5	2.08
CN1CCN(Cc2ccc(-c3cnc4[nH]cc(-c5ccc6[nH]ccc6c5)c4c3)cc2)CC1	-32.6	-34.1	-11.6
Cn1c(=O)n(-c2ccc(C(C)(C)C#N)cc2)c2c3cc(-c4cnc5ccccc5c4)ccc3ncc21 [Dactolisib (BEZ235, NVP-BEZ235)]	46.7	-20.5	-7.88
COc1ccc(-c2ccc3ncc4c(c3c2)n(-c2ccc(N3CCNCC3)c(C(F)(F)F)c2)c(=O)n4C)cn1	88.1	-35.1	-15.2
CCCCOC(=O)c1ccc(N)cc1	-30.3	-2.73	-0.295
CCCCC(=O)OCC(=O)[C@]1(O)Cc2c(O)c3c(c(O)c2[C@@H](O[C@H]2C[C@H](NC(=O)C(F)(F)F)[C@H](O)[C@H](C)O2)C1)C(=O)c1c(OC)cccc1C3=O [Valrubicin]	-26.2	-34.4	-11.8
O=C(OOC(=O)c1ccccc1)c1ccccc1	-35.6	-0.7	1.32
C[C@H]1O[C@@H](n2cc(F)c(=O)[nH]c2=O)[C@H](O)[C@@H]1O	-24.1	-10.6	0.84
CSCC1CN(/N=C/c2ccc([N+](=O)[O-])o2)C(=O)O1 (centres undefined) [Nifuratel]	-39.4	-3.74	-1.79
COc1ccc(CCN(C)CCc2ccc(OC)c(OC)c2)cc1OC	-8.39	5.51	1.83
